Test results from PMC8769072, “Proteome‐scale mapping of binding sites in the unstructured regions of the human proteome” (Molecular Systems Biology, 2022).

These binders were tested against KPNA4 68-487, O00629.
Sequence of KPNA4 68-487, O00629 (O00629 68-487): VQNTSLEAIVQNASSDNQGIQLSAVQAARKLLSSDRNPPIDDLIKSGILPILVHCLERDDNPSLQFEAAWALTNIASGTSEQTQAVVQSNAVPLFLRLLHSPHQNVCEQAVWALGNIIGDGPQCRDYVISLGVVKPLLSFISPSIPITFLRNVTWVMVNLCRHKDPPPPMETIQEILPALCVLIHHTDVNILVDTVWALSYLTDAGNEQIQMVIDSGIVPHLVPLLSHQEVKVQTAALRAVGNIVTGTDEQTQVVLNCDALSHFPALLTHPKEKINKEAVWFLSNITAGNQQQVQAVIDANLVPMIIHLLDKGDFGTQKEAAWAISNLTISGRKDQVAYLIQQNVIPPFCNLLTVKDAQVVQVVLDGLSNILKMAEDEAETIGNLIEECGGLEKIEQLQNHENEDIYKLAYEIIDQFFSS

Selected by phage display, active:
SPTILGKRSYEQHNGV [MTA1, Q13330] confidence 2
WKRDSSGNKIMHPVSG [NUDT9, Q9BW91] confidence 2
MSSSPVKRQRMESALD [TALDO1, P37837] confidence 3
GKRPYEAIEAGKAFRY [ZNF471, Q9BX82] confidence 2
GLKRPASQDFEYLQEE [NRK, Q7Z2Y5] confidence 2
LESKRPRLEQVSDSHF confidence 2
RGLKRSLSEMEIGMVV [SRF, P11831] confidence 2
AIKRGYDDLQTIVPTA [MLX, Q9UH92] confidence 2
DHQFPAKRPRLSEPQG [HJURP, Q8NCD3] confidence 2
EDSIEPPHKRLALSSE [DMTF1, Q9Y222] confidence 3
KRPRYDDTVKINSMGG [ZNF318, Q5VUA4] confidence 3
KRPHQEFGISSQGAYL [PDE3B, Q13370] confidence 2
ELKRIKTEDGEGIVIA [FOXK2, Q01167] confidence 2
VHTTSKRPRLDPVLAD [FAM90A22P, A8MWA6] confidence 2
ELKRKLEQEQKLVEVL [MKL2, Q9ULH7] confidence 3
SLAPVKRTYEQMEFPL [ADNP, Q9H2P0] confidence 3
ESPSVKRMRLSEGWAT [MEF2C, Q06413] confidence 2
DLKRRLDSITSSQSSA [KDR, P35968] confidence 2
AEQSKRPRLEVGHQGV [EP400, Q96L91] confidence 3
AGVKRSAAEMYGSVTE [HNRNPC, P07910] confidence 3
HEISLKRSYESVEGNI confidence 3
GVKRTYSEVYPGQQYL [ZMIZ2, Q8NF64] confidence 3

The binders below were run against EPS15 121-215, P42566.
Sequence of EPS15 121-215, P42566 (P42566 121-215): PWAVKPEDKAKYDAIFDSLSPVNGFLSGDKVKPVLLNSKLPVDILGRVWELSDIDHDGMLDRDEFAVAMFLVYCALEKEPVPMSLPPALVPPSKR

Selected by phage display, active:
DSPGLNASNPFTQLER [DLGAP5, Q15398] confidence 2
GNPFMGVSATAVSSSS [CHD8, Q9HCK8] confidence 2
QSWLSATLSLATDTMR [MYO18B, Q8IUG5] confidence 2
NPFSAAPAATTVVQTH [SAP130, Q9H0E3] confidence 3
TPSEAERWLEEVSQVA [NUMBL, Q9Y6R0] confidence 3
GGNPFASVGSSSSSGE [UBQLN2, Q9UHD9] confidence 2
LNPFLTKSSGDVHLSI [PICALM, Q13492] confidence 4
TPLMNPFRLENVTVSE [TMEM114, B3SHH9] confidence 4
NPFLNGNVPVMPSLDE [SH3BP4, Q9P0V3] confidence 4
DMESDIRSWELFLSNV [TTC3, P53804] confidence 2
SNPFMTGAPTGQFPTG [AGFG1, P52594] confidence 3
NPFLPYISDTGTTPPE [DRAM1, Q8N682] confidence 4
NPFLVAAQDSETDYVT [RTN4, Q9NQC3] confidence 2
NPFTTLTDRELEEYRR [ADD1, P35611] confidence 3
QGRPVSVWDVLFSSYL [EPPK1, P58107] confidence 3
NPFSVHTATAVPSGKI [POLA1, P09884] confidence 3
LNQGNPFIATSGPGHL [CHD7, Q9P2D1] confidence 2
GLNPFGDSTHAAAAAA [ZIC3, O60481] confidence 2
NPFVPSMPAAPPTLPL [DENND1A, Q8TEH3] confidence 2
DVGLGINPFADGMGAF [ZIC1, Q15915] confidence 3
VNPFAQETLFVGNDQV [TMEM108, Q6UXF1] confidence 3
LNPFEVLQIDPEVTDE [DNAJC8, O75937] confidence 3
ELTGEKFLEMANPNVA [MACF1, Q9UPN3] confidence 2
EFGPENPFRTQQMAAP [CDC40, O60508] confidence 4
NPFNSSKLPEGHSSQQ [SYTL2, Q9HCH5] confidence 2
NPFSVSNPNPLLPSPA [RBM20, Q5T481] confidence 2

The binders below were run against KEAP1 321-609, Q14145.
Sequence of KEAP1 321-609, Q14145 (Q14145 321-609): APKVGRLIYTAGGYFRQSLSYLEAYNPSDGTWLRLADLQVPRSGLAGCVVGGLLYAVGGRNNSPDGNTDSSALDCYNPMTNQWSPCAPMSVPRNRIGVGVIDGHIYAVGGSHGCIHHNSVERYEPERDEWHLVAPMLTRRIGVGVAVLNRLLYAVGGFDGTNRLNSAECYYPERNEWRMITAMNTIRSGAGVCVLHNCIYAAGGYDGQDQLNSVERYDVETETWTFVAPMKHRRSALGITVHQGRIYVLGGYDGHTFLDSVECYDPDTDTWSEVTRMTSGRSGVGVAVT

Selected by phage display, active:
FALEYEADSGEVTSVI [C2orf68, Q2NKX9] confidence 2
REHNPESGEEVVTLLE [ZBED9, Q6R2W3] confidence 2
GGIIDPSTGERFPVTD [PLEC, Q15149] confidence 4
VEKDKVTGETRVLSST [PALM, O75781] confidence 2
LENNSETGELQPVLPE [TRIM37, O94972] confidence 2
PSPETGEAKRSAFVEV [PRDM8, Q9NQV8] confidence 3
TDELLRHPVTGEVVER [C6orf132, Q5T0Z8] confidence 4
PINPSTGELSTSSSSN [MCC, P23508] confidence 4
VLPDALTDGSDVVSDL [CFAP36, Q96G28] confidence 2
TTWLHPVTGEAVVTGH [PLEKHA5, Q9HAU0] confidence 2
FDAVTGEFTGMPEQWA [PAK1, Q13153] confidence 3
YDPVTGEWKSLAKLPE [KLHL24, Q6TFL4] confidence 3

Each binder was assayed against MAP1LC3A 2-121, Q9H492.

Selected by phage display, active:
WTDLENSIVSVERMQD [ABCC6, O95255] confidence 3
GPDSFTVLGNSMPSVF [BCL9, O00512] confidence 4

Each binder was assayed against MAP1LC3B 2-119, Q9GZQ8.

Selected by phage display, active:
WTDLENSIVSVERMQD [ABCC6, O95255] confidence 2
GPDSFTVLGNSMPSVF [BCL9, O00512] confidence 3
